Inconclusive results are not listed. Unless noted, the call rests on the fitted dose curve; in most records, active means well fitted curve in either direction with a large enough effect (not every such curve was filed as active); inconclusive means small, poorly fitted or top-dose-only effect, or another doubt; inactive means flat fitted curve, though single readings scatter.
Columns and labels:
[1] = AP1 Signaling Pathway (AID 357); settings: ME-180 AP-1-bla reporter, EGF-induced, beta-lactamase ratio, 5 h; at 17.2 µM (top of the series) unless noted;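 further: ME-180 reporter cells stimulated with EGF at its EC50 level; on the % scale 0 is the no-effect control and ±100 the full control effect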
Summary of the method: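 Beta-lactamase reporter under AP-1 response element, ME-180 background. Stimulus: EC50 EGF. Compound exposure 5 h, 37 °C. Detection: CCF4, 2.5 h RT, 460/530 nm. Values: AC50 from titration.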

[2] = Stat Signaling Pathway (AID 446); settings: ME-180 (cervical carcinoma) SIE beta-lactamase reporter, IL-6 stimulated, 5 h; at 17.2 µM (top of the series) unless noted;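 further: ME-180 cervical cancer cells given 40 pM IL-6 alongside compound; SIE-controlled beta-lactamase reporter measured as 460/530 nm FRET emission ratio; on the % scale 0 is the no-effect control and ±100 the full control effect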
Summary of the method: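 Emission at 460 and 530 nm (excitation 405 nm) reports SIE-controlled beta-lactamase in ME-180 cells. Cells received compound with 40 pM IL-6 for 5 hrs at 37 C; data scaled between 300 pM IL-6 and 125 nM JAK-inhibitor controls.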

[3] = molecular target: Glucocorticoid receptor (Homo sapiens) (UniProt P04150); assay: GR-GFP Redistribution (AID 450;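 active means compounds whose dose series gives a full or clear partial fitted curve of increased nuclear translocation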; further: potency means the concentration at half of the fitted maximal effect)
Chain of Glucocorticoid receptor (Homo sapiens) (P04150 whole entry, looked up): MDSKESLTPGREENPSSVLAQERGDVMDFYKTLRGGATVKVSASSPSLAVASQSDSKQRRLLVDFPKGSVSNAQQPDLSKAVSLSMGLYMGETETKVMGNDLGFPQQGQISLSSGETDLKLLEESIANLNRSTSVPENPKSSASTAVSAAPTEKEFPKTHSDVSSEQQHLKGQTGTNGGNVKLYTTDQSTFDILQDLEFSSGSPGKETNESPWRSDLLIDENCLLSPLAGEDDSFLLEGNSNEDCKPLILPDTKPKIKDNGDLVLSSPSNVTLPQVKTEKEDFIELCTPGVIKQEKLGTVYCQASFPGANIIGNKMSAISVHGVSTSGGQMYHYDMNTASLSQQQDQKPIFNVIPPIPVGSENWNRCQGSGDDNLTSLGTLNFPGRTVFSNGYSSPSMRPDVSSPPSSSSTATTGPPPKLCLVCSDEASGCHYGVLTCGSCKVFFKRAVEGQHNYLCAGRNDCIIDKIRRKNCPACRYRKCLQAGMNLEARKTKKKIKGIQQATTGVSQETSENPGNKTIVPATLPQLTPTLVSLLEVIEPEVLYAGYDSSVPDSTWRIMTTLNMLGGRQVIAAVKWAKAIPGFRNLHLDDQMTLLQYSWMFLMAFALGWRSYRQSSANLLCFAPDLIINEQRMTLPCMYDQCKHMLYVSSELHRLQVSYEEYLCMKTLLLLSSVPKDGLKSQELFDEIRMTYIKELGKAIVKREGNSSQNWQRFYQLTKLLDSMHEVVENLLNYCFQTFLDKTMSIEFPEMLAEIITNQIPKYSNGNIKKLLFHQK

Cc1ccc(S(=O)(=O)N2CCC(N3CCCCCC3)CC2)cc1
inactive: activity change, negative = inhibition [1] 15.1% | activity, negative = inhibition [2] 10.2% | Potency [3] > 20.6 µM

CCOc1ccc(-c2nn3c(-c4ccc(OC)cc4)nnc3s2)cc1
inactive: activity change, negative = inhibition [1] -1.24% | activity, negative = inhibition [2] 24.4% | Potency [3] > 20.6 µM

CC1(C)Cc2c(c(N3CCOCC3)nc3sc(C#N)c(N)c23)CS1
inactive: activity change, negative = inhibition [1] 11.7% | activity, negative = inhibition [2] -14.4% | Potency [3] > 20.6 µM

CC(C)C(=O)N1CCN(c2nc(-c3ccccc3)c3c(c2C#N)CC(C)(C)OC3)CC1
inactive: activity change, negative = inhibition [1] -2.44% | activity, negative = inhibition [2] 9.79% | Potency [3] > 20.6 µM

Cc1cccn2c(=O)c3cc(C(N)=S)c(=N)n(CCCOC(C)C)c3nc12
inactive: activity change, negative = inhibition [1] -0.111% | activity, negative = inhibition [2] 13.3% | Potency [3] > 20.6 µM

CCCCCNC(=O)C(C#N)c1nc2ccccc2nc1N1CC(C)OC(C)C1 (centres undefined)
inactive: activity change, negative = inhibition [1] -18.2% | activity, negative = inhibition [2] -11.4% | Potency [3] > 20.6 µM

CCOc1ccc2c(C)nc(NC3=NC(C)(C)C=C(C)N3)nc2c1
inactive: activity change, negative = inhibition [1] 26.3% | activity, negative = inhibition [2] 25.6% | Potency [3] > 20.6 µM

CC1(C)Cc2nc(NCCCO)c(C#N)cc2CO1
inactive: activity change, negative = inhibition [1] -6.96% | activity, negative = inhibition [2] 7.31% | Potency [3] > 20.6 µM

CC(C)CSc1nc(N2CCOCC2)c2c(c1C#N)CC(C)(C)SC2
inactive: activity change, negative = inhibition [1] -7.32% | activity, negative = inhibition [2] 2.55% | Potency [3] > 20.6 µM

CCOC(=O)C1CCN(c2nc3ccccc3nc2C(C#N)C(=O)OC(C)COC)CC1 (centres undefined)
inactive: activity change, negative = inhibition [1] -6.33% | activity, negative = inhibition [2] -12.7% | Potency [3] > 20.6 µM

CC(C)OC(=O)C(C#N)c1nc2ccccc2nc1N1CCN(Cc2ccc3c(c2)OCO3)CC1 (centres undefined)
inactive: activity change, negative = inhibition [1] -10.5% | activity, negative = inhibition [2] -12.7% | Potency [3] > 20.6 µM

CC1(C)Cc2c(C#N)c(N3CCOCC3)nc(-c3ccccc3)c2CO1
inactive: activity change, negative = inhibition [1] -10.7% | activity, negative = inhibition [2] 6.12% | Potency [3] > 20.6 µM

COc1cc(-c2nn3c(-c4cccnc4)nnc3s2)cc(OC)c1OC
inactive: activity change, negative = inhibition [1] -0.374% | activity, negative = inhibition [2] -7.44% | Potency [3] > 20.6 µM

CCCCc1c(O)nc(SCCN(C)C)n(-c2ccccc2)c1=O
inactive: activity change, negative = inhibition [1] 10% | activity, negative = inhibition [2] 2.07% | Potency [3] > 20.6 µM

N#Cc1nc(COc2ccc(Cl)cc2)oc1N1CCN(Cc2ccccc2)CC1
inactive: activity change, negative = inhibition [1] -16.3% | activity, negative = inhibition [2] 4.41% | Potency [3] > 20.6 µM

CCOc1ccc(C2C=C(c3ccccc3)Nc3ncnn32)cc1 (centres undefined)
inactive: activity change, negative = inhibition [1] -28.8% | activity, negative = inhibition [2] -2.5% | Potency [3] > 20.6 µM

Cc1cccc(NC(=O)c2c(C)cc(=O)oc2C)n1
inactive: activity change, negative = inhibition [1] -0.882% | activity, negative = inhibition [2] 4.29% | Potency [3] > 20.6 µM

O=C(CCN1C(=O)c2ccccc2C1=O)OCN1C(=O)c2ccccc2C1=O
inactive: activity change, negative = inhibition [1] 5.65% | activity, negative = inhibition [2] -0.962% | Potency [3] > 20.6 µM

CCCSc1nnc2n(C)c(=O)c3c4c(sc3n12)CCC4
inactive: activity change, negative = inhibition [1] -1.82% | activity, negative = inhibition [2] -5.35% | Potency [3] > 20.6 µM

CSC1=Nc2sc3c(c2C2=NCCN12)CC(C)(C)OC3
inactive: activity change, negative = inhibition [1] 26% | activity, negative = inhibition [2] 14.3% | Potency [3] > 20.6 µM

CC(=O)O[C@H]1C(=O)[C@]2(C)[C@H]([C@H](OC(=O)c3ccccc3)[C@]3(O)C[C@H](OC(=O)[C@H](O)[C@@H](NC(=O)c4ccccc4)c4ccccc4)C(C)=C1C3(C)C)[C@]1(OC(C)=O)CO[C@@H]1C[C@@H]2O
inactive: activity change, negative = inhibition [1] -5.19% | activity, negative = inhibition [2] -2.52% | Potency [3] > 20.6 µM

COc1cccc(-c2nc(NCCN3CCOCC3)c3ccccc3n2)c1O
inactive: activity change, negative = inhibition [1] -15.3% | activity, negative = inhibition [2] 6.04% | Potency [3] > 20.6 µM

COc1cccc(C(=O)OC2CCCN(C)C2)c1 (centres undefined)
inactive: activity change, negative = inhibition [1] -4.26% | activity, negative = inhibition [2] 4.49% | Potency [3] > 20.6 µM

COc1cccc(NC(=O)C2CC(=O)n3cnnc3S2)c1 (centres undefined)
inactive: activity change, negative = inhibition [1] -17.5% | activity, negative = inhibition [2] -7.33% | Potency [3] > 20.6 µM

CCN(CC)c1nc(-c2cccc(OC)c2O)nc2ccccc12
inactive: activity change, negative = inhibition [1] -20.9% | activity, negative = inhibition [2] -20% | Potency [3] > 20.6 µM

CCOC(=O)c1c(NC(=O)CCN2CCOCC2)sc2c1CC(C)(C)OC2
inactive: activity change, negative = inhibition [1] -21.7% | activity, negative = inhibition [2] -5.77% | Potency [3] > 20.6 µM

CC(C)Cc1nc(N2CCOCC2)c(C#N)c2c1CCC2
inactive: activity change, negative = inhibition [1] -16.4% | activity, negative = inhibition [2] -0.768% | Potency [3] > 20.6 µM

Cn1ccnc1C(O)c1ccc(OCc2ccccc2)cc1 (centres undefined)
inactive: activity change, negative = inhibition [1] -6.56% | activity, negative = inhibition [2] 2.08% | Potency [3] > 20.6 µM

N#Cc1c(NCCCO)nc(-c2ccccc2)c2c1CCCC2
inactive: activity change, negative = inhibition [1] -2.16% | activity, negative = inhibition [2] -5.59% | Potency [3] > 20.6 µM

CN1C2C=C3C(C#N)=C(N)C(C#N)(C#N)[C@@H](c4ccsc4)[C@@H]3C1CC2 (some centres undefined)
inactive: activity change, negative = inhibition [1] 20.1% | activity, negative = inhibition [2] 3.71% | Potency [3] > 20.6 µM

COc1ccc(C2/C(=C(\O)c3ccc4c(c3)OCCO4)C(=O)C(=O)N2CCCN(C)C)cc1 (centres undefined)
inactive: activity change, negative = inhibition [1] 8.31% | activity, negative = inhibition [2] 2.89% | Potency [3] > 20.6 µM

CCOC(=O)COn1c(=O)c(-c2ccco2)[n+]([O-])c2ccccc21
inactive: activity change, negative = inhibition [1] -20.1% | activity, negative = inhibition [2] 12.3% | Potency [3] > 20.6 µM

COc1ccc(CCn2c(=N)c(C(=O)NCc3ccco3)cc3c(=O)n4ccccc4nc32)cc1OC
inactive: activity change, negative = inhibition [1] -14.6% | activity, negative = inhibition [2] -2.08% | Potency [3] > 20.6 µM

CCn1c(SCC(=O)N2CCOCC2)nc2sc3c(c2c1=O)CCCC3
inactive: activity change, negative = inhibition [1] -8.7% | activity, negative = inhibition [2] -6.44% | Potency [3] > 20.6 µM

CCOC(=O)c1[nH]c2ccc(F)cc2c1NC(=O)CCN1CCSCC1
inactive: activity change, negative = inhibition [1] 0.77% | activity, negative = inhibition [2] 0.475% | Potency [3] > 20.6 µM

C=CCn1c(=O)c(C(=O)NCCN(CC)CC)c(O)c2ccccc21
inactive: activity change, negative = inhibition [1] 14.7% | activity, negative = inhibition [2] 8.32% | Potency [3] > 20.6 µM

Cc1ccc2nc(NCc3ccccc3)[nH]c2c1
inactive: activity change, negative = inhibition [1] 1.71% | activity, negative = inhibition [2] -9.23% | Potency [3] > 20.6 µM

CCOC(=O)c1[nH]c2ccccc2c1N=C(C)N(CC)CC
inactive: activity change, negative = inhibition [1] 4.17% | activity, negative = inhibition [2] 5.19% | Potency [3] > 20.6 µM

COc1ccc2c(c1OC)C(=O)N1c3ccccc3C(=O)N(c3ccccc3)C21 (centres undefined)
inactive: activity change, negative = inhibition [1] -9.35% | activity, negative = inhibition [2] 0.163% | Potency [3] > 20.6 µM

O=C(NCc1ccco1)c1cnn2c(C(F)(F)F)cc(-c3ccco3)nc12
inactive: activity change, negative = inhibition [1] -3.32% | activity, negative = inhibition [2] 10.1% | Potency [3] > 20.6 µM

Cc1ccc(S(=O)(=O)c2cc3c(=O)n4cccc(C)c4nc3n(CC3CCCO3)c2=N)cc1 (centres undefined)
inactive: activity change, negative = inhibition [1] 2.16% | activity, negative = inhibition [2] 2.48% | Potency [3] > 20.6 µM

Nc1ccc2c(c1)N1CCN=C1S2
inactive: activity change, negative = inhibition [1] -0.461% | activity, negative = inhibition [2] 8.4% | Potency [3] > 20.6 µM

O=c1c2c3c(sc2n2cnnc2n1Cc1ccccc1)CN(Cc1ccccc1)CC3
inactive: activity change, negative = inhibition [1] 0.127% | activity, negative = inhibition [2] -0.303% | Potency [3] > 20.6 µM

Cc1nc(-c2cn[nH]c2)c2cc(C)oc2n1
inactive: activity change, negative = inhibition [1] -1.95% | activity, negative = inhibition [2] -3.87% | Potency [3] > 20.6 µM

CCCSc1nnc2n(-c3ccccc3OC)c(=O)c3c4c(sc3n12)CCC4
inactive: activity change, negative = inhibition [1] 3.26% | activity, negative = inhibition [2] 15% | Potency [3] > 20.6 µM

CC(C)C(=O)N1CCN(c2nc(-c3ccccc3)c3c(c2C#N)CCCC3)CC1
inactive: activity change, negative = inhibition [1] -14.8% | activity, negative = inhibition [2] -9.28% | Potency [3] > 20.6 µM

COC(=O)c1ccc(Oc2nc3ccccc3n3c(C)nnc23)cc1
inactive: activity change, negative = inhibition [1] 13% | activity, negative = inhibition [2] 4.74% | Potency [3] > 20.6 µM

COc1ccc(OC)c(NS(=O)(=O)c2ccc(N3CCCC3=O)cc2)c1
inactive: activity change, negative = inhibition [1] 18.1% | activity, negative = inhibition [2] 11.3% | Potency [3] > 20.6 µM

CCOc1ccc(C2=Nn3c(nnc3-c3ccccn3)SC2)cc1
inactive: activity change, negative = inhibition [1] -11.7% | activity, negative = inhibition [2] 3.43% | Potency [3] > 20.6 µM

CCC(NC(C)C)C(O)c1ccc(O)c2[nH]c(=O)ccc12 (centres undefined)
inactive: activity change, negative = inhibition [1] -12.1% | activity, negative = inhibition [2] 11.4% | Potency [3] > 20.6 µM

COc1ccc(N2CCN(C3CC(=O)NC3=O)CC2)cc1 (centres undefined)
inactive: activity change, negative = inhibition [1] -0.252% | activity, negative = inhibition [2] 17.5% | Potency [3] > 20.6 µM

CCc1cc(=O)oc2c(CN3CCCC3)c(O)c(Cl)cc12
inactive: activity change, negative = inhibition [1] 12.3% | activity, negative = inhibition [2] 4.15% | Potency [3] > 20.6 µM

Clc1ccc(Cl)c(-c2ccc(/C=N/c3ncn[nH]3)o2)c1
inactive: activity change, negative = inhibition [1] -20.5% | activity, negative = inhibition [2] -6.04% | Potency [3] > 20.6 µM

Cn1nnc2c(sc3nc(N4CCOCC4)c4c(c32)CCCC4)c1=O
inactive: activity change, negative = inhibition [1] -0.625% | activity, negative = inhibition [2] -0.897% | Potency [3] > 20.6 µM

O=c1c2ccccc2[nH]c(=S)n1CCN1CCC(=C(c2ccc(F)cc2)c2ccc(F)cc2)CC1
inactive: activity change, negative = inhibition [1] 10.4% | activity, negative = inhibition [2] -6.03% | Potency [3] > 20.6 µM

CC(=O)Nc1ccc(-c2cc3ccccc3o2)cc1
inactive: activity change, negative = inhibition [1] -10.3% | activity, negative = inhibition [2] -0.606% | Potency [3] > 20.6 µM

Cc1ccc(S(=O)(=O)c2cc3c(=O)n4ccccc4nc3n(C)c2=N)cc1
inactive: activity change, negative = inhibition [1] 23.8% | activity, negative = inhibition [2] 26.2% | Potency [3] > 20.6 µM

Cc1ccc(SCc2c(C#N)c3ccccc3n2C)cc1
inactive: activity change, negative = inhibition [1] -29.6% | activity, negative = inhibition [2] -15.3% | Potency [3] > 20.6 µM

— PubChem BioAssay (NCATS)
